PubChem BioAssay AID624296 (National Center for Advancing Translational Sciences (NCATS), 2012)
The whole screen tested about 350,000 compounds, of which about 9,900 (2.8%) were called active. Roughly 15% stayed inconclusive and do not appear here. Shown is part of a subset that was picked to be rich in actives. Values without a mark were called inactive. Calls come from the whole dose curve; as a rule, active = well fitted activation curve with a large enough effect; inconclusive = small, poorly fitted or top-dose-only effect; inactive = no such curve, though single readings can be large or run the other way.

Test: A quantitative high throughput screen for small molecules that induce DNA re-replication in MCF 10a normal breast cells. For activity, positive = re-replication: % of control where 0% means no effect. Note: nearly all actives have a fitted effect of over 50% in size.
Settings: MCF 10A DNA re-replication, Hoechst nuclear intensity, 48 h; series mostly up to 46.1 µM; activity, positive = re-replication: at the top concentration
Source text: H Molecular Libraries Probe Production Network [MLPCN]
NIH Chemical Genomics Center [NCGC]
Assay Provider: Melvin DePamphilis, NICHD, NIH
Eukaryotic cells normally restrict genome duplication to once per cell division. When this process is aberrant, DNA re-replication occurs when cells reinitiate DNA replication before the first round of replication is complete. DNA re-replication induces the DNA damage response, arrests cell proliferation, and triggers apoptosis. The cell cycle components cyclin A, Cdt-1, Cdc6 and geminin are critical regulators of this process and their misregulation results in DNA re-replication in normal and cancer cells. To identify compounds that induce re-replication in normal cells, an image-based assay was used to measure DNA content of nuclei, as detected by the fluorescent DNA binding dye, Hoechst. Cell nuclei were imaged by a fluorescence scanning plate imager and compounds that induce DNA re-replication were identified by the increase of nuclei with elevated fluorescence intensity
For screening, 250 cells in 5 uL/well were dispensed into black clear 1536-well plates (Aurora) using a solenoid-based dispenser. Following transfer of 23 nL compound or DMSO vehicle by a pin tool, the plates were incubated 48 hr at 37 C and 5% CO2. After addition of 1 uL/well Hoescht stain, the plates were incubated 40 min at 37 C, 5% CO2 and total intensity of fluorescent objects (nuclei) were enumerated by an Acumen Explorer Ex3 (TTP LabTech) fluorescence scanning plate imager (405 nm excitation, 500-530 nm emission).
Keywords: NIH Roadmap, MLPCN, MLI, MLSMR, qHTS, NCGC, DNA replication, cancer
Potency is the fitted concentration of half-maximal effect.

In order of falling “activity, positive = re-replication” value:
1. c1ccc(-c2nnc(N3CCOCC3)c3ccccc23)cc1  21.2%
2. COC(=O)[C@]1(C)N[C@H](CN(C)C(=O)c2ccc(C(C)(C)C)cc2)[C@@H]2C(=O)N(C)C(=O)[C@@H]21  21%
3. CCn1c(=O)cc(OCC(=O)NCCCN2CCN(c3cccc(Cl)c3)CC2)c2ccccc21  19.6%
4. O=C(c1cccc(S(=O)(=O)N2CCCCCC2)c1)N1CCN(Cc2ccccc2)CC1  18.3%
5. CC1CC(C)CN(CC(=O)N2c3ccccc3CCc3ccccc32)C1 (stereo not given)  14.8%
6. CCOC(=O)c1sc2nc(SC)nc(-c3ccccc3)c2c1N  13.6%
7. CC1CCCN(CC(O)COc2ccc3c(c2)OCO3)C1 (stereo not given)  12.3%
8. O=S1(=O)CCOC[C@H](Cc2ccccc2)N1Cc1ccccc1Br  12%
9. O=[N+]([O-])c1ccc(O)c(/C=N/Nc2ccccc2[N+](=O)[O-])c1  11.1%
10. COc1cccc(/C(C)=N/Nc2ncc(Cl)cc2Cl)c1  10.2%
11. Cc1ccc(S(=O)(=O)NC2CCCCCC2)cc1  9.3%
12. Cc1ccc(NS(=O)(=O)c2ccc(N/N=C/c3ccccc3OCC(=O)O)c([N+](=O)[O-])c2)c(C)c1  7.31%
13. Cc1cccc(NS(=O)(=O)c2ccc(C)c(C(=O)NCc3cccnc3)c2)c1  6.28%
14. COc1ccc(NS(=O)(=O)c2cc(NC(=O)COc3ccccc3F)ccc2OC)cc1  5.57%
15. Cc1cccc(-c2oc3ccc(-c4ccc5c(c4)OCO5)cc3c2C#Cc2cncn2C)c1  5.28%
16. Cn1c(C(=O)NCCc2ccsc2)cc2c(=O)n(C)c3ccccc3c21  4.88%
17. CCOC(=O)C1CCCN(C(=O)C2CCN(S(=O)(=O)c3ccc(Cl)c(C(F)(F)F)c3)CC2)C1 (stereo not given)  4.77%
18. COc1cccc(/C=N/Nc2cc(C)nc(-c3ccccc3O)n2)c1O  4.07%
19. O=C(Nc1nnc(-c2ccccc2)o1)c1cccc(S(=O)(=O)N2CCOCC2)c1  3.72%
20. c1ccc(CCc2ccccn2)cc1  3.05%
21. O=C(COc1ccccc1)NCCc1nc2ccccc2[nH]1  2.97%
22. Cc1ccc(S(=O)(=O)N(C)C2(C)CCS(=O)(=O)C2)cc1 (stereo not given)  1.42%
23. CC1C(=O)N(Cc2ccccc2)c2ccccc2N1C(=O)c1ccccc1 (stereo not given)  1.1%
24. O=C1c2ccccc2C(=O)C1c1ccccc1F  1.07%
25. S=c1[nH]nc(-c2ccncc2)n1/N=C/c1ccccc1Cl  0.454%
26. CCOC(=O)c1ccccc1NC(=O)COC(=O)C(Cc1c[nH]c2ccccc12)NC(C)=O (stereo not given)  0.288%
27. COc1ccc(OCCCON2C(=O)c3ccccc3C2=O)cc1  0.15%
28. O=C(C1CC(=O)N(C2CCCC2)C1)N1CCN(c2cccc(C(F)(F)F)c2)CC1 (stereo not given)  0.122%
29. CC(OC(=O)c1ccc([N+](=O)[O-])cc1)C(=O)NCC1CCCCC1 (stereo not given)  -0.0529%
30. CCCC(=O)n1nc(-c2ccccc2)nc1N  -0.296%
31. O=C1CN(C(=O)COC(=O)/C=C/c2ccc(F)cc2)c2ccccc2N1  -0.315%
32. CCC(C)C1(C2CCCC2)NC(=O)NC1=O (stereo not given)  -0.499%
33. CC(C)(C)OC(=O)C[C@@H]1C/C=C\C[C@@H](CC(=O)NCCO)C(=O)N[C@H](Cc2c[nH]c3ccccc23)COC1=O  -0.516%
34. O=C(N/N=C/c1ccc([N+](=O)[O-])o1)c1cccc(S(=O)(=O)N2CCOCC2)c1  -0.655%
35. COc1ccc(OC(C)C(=O)NCCc2nc3ccccc3[nH]2)cc1 (stereo not given)  -0.913%
36. CC(C)(C)OC(=O)C1=C(CO)CS[C@@H]2[C@H](NC(=O)Cc3ccccc3)C(=O)N12  -1.22%
37. Cc1cc(C)nc(N/N=C/c2ccc([N+](=O)[O-])o2)n1  -1.22%
38. O=C(COC(=O)c1ccncc1)Nc1ccc2c(c1)OCO2  -1.83%
39. O=C(COC(=O)c1ccc(F)cc1)Nc1ccc2c(c1)OCO2  -2.32%
40. O=C(CCc1nc(-c2ccccc2)no1)Nc1cccc(C(=O)NC2CC2)c1  -2.58%
41. COCCN(C(=O)C(C)N1C(=O)c2ccccc2C1=O)c1c(N)n(CC(C)C)c(=O)[nH]c1=O (stereo not given)  -2.72%
42. O=C(CSc1nc2ccccc2c(=O)n1-c1ccccc1F)N1CCOCC1  -2.83%
43. C/C=C/c1ccc(OCC(=O)NNC(=O)CN(C)S(=O)(=O)c2ccc(C)cc2)c(OC)c1  -3.34%
44. N#Cc1cccc(NC(=O)C2CCCN(C(=O)c3ccc(Cl)cc3)C2)c1 (stereo not given)  -3.89%
45. COc1cc(COCC(O)CN2CCN(Cc3ccc4c(c3)OCO4)CC2)cc(OC)c1OC (stereo not given)  -4.04%
46. Cc1ccc(CC(=O)Nc2ccc(S(=O)(=O)N3CCOCC3)cc2)cc1C  -4.17%
47. S=c1[nH]nc(-c2ccco2)n1/N=C/c1ccccc1  -5.89%
48. O=C1COc2ccc(C(=O)COC(=O)c3ccccc3Cl)cc2N1  -6.39%
49. COc1ccc(N2CCN(C(C)=C3C(=O)c4ccccc4C3=O)CC2)cc1  -6.44%
50. Cc1ccc(S(=O)(=O)N2CCC(C(=O)N3CCCCCCC3)CC2)cc1  -11.9%
51. O=c1ccc2c(-c3ccccc3S(=O)(=O)O)c3ccc(O)c(O)c3oc-2c1O  -16.3%
52. O=C(CP(=O)(c1ccccc1)c1ccccc1)N1CCOCC1  -20.5%

For CCCCCOc1ccc(/C=C/C(=O)NCCc2nc3ccccc3[nH]2)cc1OC, the Potency was 20.6 µM (active).
For CCOC(=O)C1=C(c2ccc(OC)cc2)C(=O)c2ccccc2C1=O, the Potency was 2.91 µM (active).
In the case of COc1cccc(/C=N/Nc2ncc(C(F)(F)F)cc2Cl)c1O, the Potency is reported as 1.46 µM (active).
For Cc1ccc(S(=O)(=O)C2(S(=O)(=O)c3ccc(C)cc3)CCCC2)cc1, the Potency was 8.2 µM (active).
For S=c1[nH]nc(-c2cccnc2)n1/N=C/C(Cl)=C\c1ccccc1, the Potency was 13 µM (active).
In the case of O=C(c1snnc1-c1ccccc1)N1CCOCC1, the Potency is reported as 0.651 µM (active).
In the case of CCN(CC)C(=O)c1sc2nc(-c3ccccc3)ccc2c1N, the Potency is reported as 23.1 µM (active).
With NC(=O)C(=O)N/N=C/c1ccc([N+](=O)[O-])o1 the Potency was 26.6 µM (active).
With CN1CCN(CC(O)COCc2ccc3c(c2)OCO3)CC1 (stereo not given) the Potency was 20.6 µM (active).
In the case of CC1C(C)N(C(=O)CCl)c2ccccc2N1C(=O)CCl (stereo not given), the Potency is reported as 7.31 µM (active).
In the case of O=C1c2ccccc2C2=Nc3ccccc3SC(c3ccccc3F)C12 (stereo not given), the Potency is reported as 6.51 µM (active).
For Cn1c(C(=O)NCCCN2CCN(c3cccc(Cl)c3)CC2)cc2c(=O)n(C)c3ccccc3c21, the Potency was 14.6 µM (active).
In the case of Cc1cccc(COc2ccccc2/C=N/Nc2ccc([N+](=O)[O-])cc2)c1, the Potency is reported as 10.3 µM (active).
